The whole screen tested about 340,000 compounds, of which about 330 (0.097%) were called active. What follows is part of a selection rich in actives, with near analogues and random picks from the rest. Values without a mark were called inactive.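 Rule for the calls: active = mean replicate inhibition of at least 30% and at least 1% of replicates passing that level; inconclusive = only one of the two criteria is met; inactive = neither criterion is met.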
Test system: Voltage-dependent L-type calcium channel subunit alpha-1D (CaV1.3) ICDI/IQ interaction
Assay: Primary screen for inhibitors of IQ motif and Ca2+-dependent inactivation inhibitor domain binding in CACNA1D, Förster resonance energy transfer in living cells, single-concentration test (AID 743397);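 note: 0% = median of the neutral control wells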
Conditions: HEK cells, CFP/YFP FRET ICDI-IQ, plate reader, 10 min; at 12.3 µM; hits give high values; percent FRET-ratio fall versus neutral wells

For `COC(=O)C1=C(C)N(Cc2ccc(C(F)(F)F)cc2)C(=NCc2ccc(C(F)(F)F)cc2)NC1c1cccc(Cl)c1` (centres undefined), which inhibition is on record?
Its inhibition is -9.62%.

For `COC(=O)[C@]12C[C@H](CC(=O)N3CCN(C(=O)C4CC4)CC3)C(=O)N(Cc3ccc4c(c3)OCO4)C1=C[C@H](C(C)(C)C)O[C@@H]2C`, which inhibition is on record?
The inhibition was -7.42%.

Which inhibition does the source give for `COc1ccc(NC(=O)N(C)C[C@@H]2OCCCC[C@@H](C)Oc3ccc(NC(=O)NC4CCCCC4)cc3C(=O)N([C@H](C)CO)C[C@@H]2C)cc1` here?
Its inhibition is -5.46%.

With `Cc1nc2c(OCc3ccc(Cl)cc3Cl)cccn2c1N(C)CC1CC1` as the molecule, how does the inhibition read?
The inhibition was -6.39%.

`COC(=O)Cc1nnn2c1[C@H](C)[C@@H](OC)c1cc(Br)ccc1-2` was tested. Which inhibition did it give?
Its inhibition is -5.26%.

`CC[C@H](C)[C@H]1CNC(=O)C(=O)N1CC1CCN(CCc2ccc(OC)c(OC)c2)CC1` was tested. Which inhibition did it give?
The inhibition was -5.2%.

How did the inhibition turn out when `COC(=O)[C@]12C[C@H](CC(=O)NCCCCc3ccccc3)C(=O)N(Cc3ccc4c(c3)OCO4)C1=C[C@H](C(C)(C)C)O[C@@H]2C` was run?
The inhibition was -10.1%.

How did the inhibition turn out when `O=c1[nH]c(-c2ccccc2)cn1C1CCN(Cc2ccc(-c3nc4ccc(F)cc4nc3-c3ccccc3)cc2)CC1` was run?
Its inhibition is -6%.

`COC(=O)C1=C(C)N(Cc2ccc(C(F)(F)F)cc2)C(=NCc2ccccc2)NC1c1ccccc1C(F)(F)F` (centres undefined) was tested. Which inhibition did it give?
The inhibition was -9.62%.

`CN1C(=O)C(Br)(Br)CC1c1cccnc1` (centres undefined) was tested. Which inhibition did it give?
Its inhibition is -4.22%.

Which inhibition does the source give for `CCOc1ccccc1C(=O)N1CCC[C@@H]1C(=O)N1CCC[C@H]1C(=O)NCc1ccccc1` here?
Its inhibition is -4.37%.

`CCOC(=O)N1CCN(C(=O)C[C@H]2C[C@@]3(C(=O)OC)C(=C[C@H](C4CCCC4)O[C@@H]3C)N(Cc3ccccc3)C2=O)CC1` was tested. Which inhibition did it give?
Its inhibition is -8.9%.

With `N#Cc1ccc(OCCCN2CCC(C(O)(c3ccccc3)c3ccccc3)CC2)c(F)c1` as the molecule, how does the inhibition read?
The inhibition was -9.35%.

For `O=C(NCc1ccccc1)[C@H]1CCCN1C(=O)[C@H]1CCCN1C(=O)c1cc(F)cc(F)c1`, which inhibition is on record?
The inhibition was -8.46%.

How did the inhibition turn out when `COC(=O)c1c(-c2ccc(OC)cc2)c2c(c3c4ccccc4n(S(=O)(=O)c4ccc(C)cc4)c13)C(=O)N(C)C2` was run?
The inhibition was -10.3%.

With `CCc1c(-c2ccccc2OC)ncn1CCc1ccccc1OC` as the molecule, how does the inhibition read?
Its inhibition is -9.61%.

`Cc1cc(OC(=O)NCCc2ccc(F)cc2)ccc1F` was tested. Which inhibition did it give?
Its inhibition is -6.4%.

With `O=S1(=O)c2c(cccc2N2CCCC2)O[C@H](COCc2ccccc2)CN1C1CC1` as the molecule, how does the inhibition read?
The inhibition was -7.56%.

`COC(=O)[C@]12C[C@H](CC(=O)NCCc3ccccc3OC)C(=O)N(Cc3ccccc3)C1=C[C@H](C(C)C)O[C@@H]2C1CC1` was tested. Which inhibition did it give?
Its inhibition is -8.67%.

`C=CCN1C(=O)N(Cc2ccccc2)c2ccccc2S1(=O)=O` was tested. Which inhibition did it give?
The inhibition was -4.73%.

With `COC(=O)c1ccc(CN2C(=O)[C@]3(OCCC=C[C@H]3C)c3c(Br)cccc32)cc1` as the molecule, how does the inhibition read?
The inhibition was -5.34%.

With `CC(=NNC(N)=O)c1ccc(Cl)c(-n2cccc2)c1` as the molecule, how does the inhibition read?
The inhibition was -7.9%.

How did the inhibition turn out when `COC(=O)[C@]1(Cc2ccccc2)NC=C(C(=O)c2ccccc2)[C@@H]1c1cccc(OC)c1` was run?
Its inhibition is -4.9%.

How did the inhibition turn out when `COC(=O)C(C(=O)OC)c1ccccc1NS(=O)(=O)c1cccc2ccccc12` was run?
The inhibition was -10.7%.

Which inhibition does the source give for `O=S1(=O)c2c(cccc2N2CCCCC2)O[C@H](COCc2ccccc2)CN1C1CC1` here?
The inhibition was -6.9%.

For `COc1ccccc1-c1ccc([C@@H]2C[C@H]3[C@H](CON3C)CN2S(=O)(=O)c2cc(Cl)cc(Cl)c2)cc1`, which inhibition is on record?
The inhibition was -4.02%.

With `CCOC(=O)c1oc2c(CN3CCN(C)CC3)c(O)ccc2c(=O)c1-c1ccc(Br)cc1` as the molecule, how does the inhibition read?
The inhibition was -4.95%.

How did the inhibition turn out when `COc1ccc(CNS(=O)(=O)c2cc(Br)ccc2Br)cc1` was run?
Its inhibition is -5.62%.

How did the inhibition turn out when `CCCCCc1c(-c2ccc(OC)c(OC)c2)ncn1CCc1ccccc1OC` was run?
Its inhibition is -11%.

For `C[C@H](CO)N1C[C@H](C)[C@@H](CN(C)C(=O)Nc2ccccc2F)OCc2cn(nn2)CCCC1=O`, which inhibition is on record?
The inhibition was -4.14%.

How did the inhibition turn out when `N#Cc1cccc(Nc2c3c(nc4ccccc24)CCCC3)c1` was run?
Its inhibition is -2.56%.

With `CCCCOCC1CN(CCCC)S(=O)(=O)c2c(Oc3ccc(F)cc3)cccc2O1` (centres undefined) as the molecule, how does the inhibition read?
Its inhibition is -7.83%.

Which inhibition does the source give for `CCCCNc1cccc2c1S(=O)(=O)N[C@@H](C)CO2` here?
The inhibition was -5.83%.

With `Cc1ccc(O)c(NC(=S)NC(=O)COc2ccc(Br)cc2)c1` as the molecule, how does the inhibition read?
The inhibition was 40.4% (active).

For `Cc1nc2ccccc2c2oc(C(=O)NCCCN3CCC(C)CC3)cc12`, which inhibition is on record?
The inhibition was 61.5% (active).

`Cc1cc(N2CCN(C(=O)OC(C)(C)C)C[C@H]2C)ccc1N1CCN(Cc2ccccc2)[C@H](C)C1` was tested. Which inhibition did it give?
Its inhibition is -7.25%.

With `CCOc1ccc(C2C3=C(CCCC3=O)N(CC(=O)O)C3=C2C(=O)CCC3)cc1` as the molecule, how does the inhibition read?
Its inhibition is -13.8%.

How did the inhibition turn out when `COC(=O)C1=C(C)N(Cc2cccc(C(F)(F)F)c2)C(=NCc2ccccc2)NC1c1ccccc1C(F)(F)F` (centres undefined) was run?
Its inhibition is -1.85%.

How did the inhibition turn out when `CC(C)(C)c1ccc(S(=O)(=O)NCC2CCN(C(=O)C(=O)c3cc4ccccc4o3)CC2)cc1` was run?
Its inhibition is -8.19%.

For `c1ccc(-c2ccc(OCCN3CCOCC3)cc2)cc1`, which inhibition is on record?
Its inhibition is -9.07%.

How did the inhibition turn out when `CCn1c(=N)c(C(=O)NCCCOC)cc2c(=O)n3cccc(C)c3nc21` was run?
Its inhibition is 45.8% (active).

Which inhibition does the source give for `CCN1C(=O)N[C@@H]2C[C@H](C(=O)N3CCCC3)[C@H](C)[C@H](c3ccccc3)C[C@@H]21` here?
Its inhibition is -3.87%.

How did the inhibition turn out when `COc1cccc(N2CCN(C(=O)C3CCCN(S(=O)(=O)c4cnc[nH]4)C3)CC2)c1` (centres undefined) was run?
Its inhibition is 46.8% (active).

With `CSc1ccc(Oc2cccc3c2S(=O)(=O)N([C@H](C)c2ccccc2)C[C@@H](COCc2ccccc2)O3)cc1C` as the molecule, how does the inhibition read?
The inhibition was -9.54%.

How did the inhibition turn out when `Cc1ccc(C)c(N2C(=O)CS/C2=N\NC(=O)c2ccccc2Cl)c1` was run?
The inhibition was -8.17%.

Which inhibition does the source give for `CCCCOCCCNC(=O)C[C@@H]1C[C@@]2(C(=O)OC)CCCCC=C2N(CCC2=CCCCC2)C1=O` here?
Its inhibition is -3.67%.

With `COC(=O)c1c(-c2ccc(OC)cc2)c2c(c3c4cc(OC)ccc4n(S(=O)(=O)c4ccc(F)cc4)c13)C(=O)N(C)C2` as the molecule, how does the inhibition read?
The inhibition was -5.34%.

`O=C(C(=O)N1CCC(CNS(=O)(=O)Cc2ccccc2)CC1)c1cc2ccccc2o1` was tested. Which inhibition did it give?
The inhibition was -8.57%.

`O=C(C(=O)N1CCC(CNC(=O)c2cccnc2Cl)CC1)c1cccs1` was tested. Which inhibition did it give?
Its inhibition is -10.2%.

With `O=C1Nc2ccccc2C1=NN=Cc1ccco1` as the molecule, how does the inhibition read?
The inhibition was -4.56%.

Which inhibition does the source give for `C[C@H](O)[C@@H]1CN2CCc3ccc(-c4ccc5c(c4)OCO5)cc3[C@@H]2C[C@@H]1N(C)C(=O)C1CCCCC1` here?
The inhibition was -2.76%.

Which inhibition does the source give for `CC[C@H](NC(=O)[C@H](Cc1ccccc1)NC(=O)[C@H]1O[C@@H](n2cnc3c(=O)[nH]c(N)nc32)[C@H](O)[C@@H]1O)c1ccccc1` here?
The inhibition was -7.74%.

How did the inhibition turn out when `COC(=O)Nc1nc2ccc(C(=O)C3CC3)cc2[nH]1` was run?
The inhibition was -11.2%.

How did the inhibition turn out when `COC(=O)[C@]12C[C@H](CC(=O)NCc3cccc(C(F)(F)F)c3)C(=O)N(Cc3ccc4c(c3)OCO4)C1=C[C@H](COCc1ccccc1)O[C@@H]2C` was run?
The inhibition was -9.09%.

How did the inhibition turn out when `COc1ccccc1C(=O)N1O[C@]23C=C[C@]14C[C@@H](O)CC[C@]4(C)C2CC[C@]1(C)[C@@H]([C@H](C)/C=C/[C@H](C)C(C)C)CC[C@H]13` (some centres undefined) was run?
The inhibition was -9.42%.

For `COC(=O)Cc1nnn2c1[C@H](C)[C@H](c1ccccc1Br)OCC2`, which inhibition is on record?
Its inhibition is -6.7%.

How did the inhibition turn out when `CCOC(=O)C1CSCCS(=O)(=O)N1Cc1ccc(Cl)cc1` (centres undefined) was run?
The inhibition was -4.73%.

For `Cc1nc2c(OCc3ccc(Cl)cc3)cccn2c1N(C)Cc1cccs1`, which inhibition is on record?
The inhibition was -6.54%.

How did the inhibition turn out when `Cc1cccc(N2CCN(C(=O)C3CCN(S(=O)(=O)c4cnc[nH]4)CC3)CC2)c1C` was run?
Its inhibition is -5.87%.

Which inhibition does the source give for `CCCCC(=O)Nc1ccc(C(=O)Nc2cc(C(F)(F)F)ccc2Cl)cc1` here?
The inhibition was -17.6%.

How did the inhibition turn out when `CN(C)CCOCCOc1ccc(Cl)c2ccccc12` was run?
The inhibition was 62.4% (active).

Which inhibition does the source give for `CC1CCCN(c2cccc3c2S(=O)(=O)N(Cc2ccc(F)cc2)[C@@H](C)[C@H](c2ccccc2)O3)C1` (some centres undefined) here?
Its inhibition is -4.9%.

Which inhibition does the source give for `CCCCCn1c(=O)c(C(=O)OCC)c(Cl)c2ccccc21` here?
The inhibition was -4.21%.

How did the inhibition turn out when `O=C(Nc1c(Cl)c(C2CC2)nn1-c1ccccc1)C(Cl)(Cl)Cl` was run?
The inhibition was -4.55%.

`COc1ccccc1Cc1c(-c2ccc(F)cc2)nc2ccc(C)cn12` was tested. Which inhibition did it give?
Its inhibition is -8.77%.

With `CCOC(=O)Cn1c2c(n(-c3ccc(F)cc3)c1=O)C=C(c1ccccc1)[C@@H](C)C(C(=O)N(C)C1CCCCC1)=C2` as the molecule, how does the inhibition read?
Its inhibition is -5.25%.

With `CN1CCCc2nc(-c3ccccc3)ccc21` as the molecule, how does the inhibition read?
Its inhibition is -4.26%.

Which inhibition does the source give for `CCN1CCN(CC(=O)Nc2sc3c(c2C#N)CCC3)CC1` here?
Its inhibition is -6.79%.

`O=C(NCc1ccccc1)[C@@H]1CCCN1C(=O)[C@@H](NS(=O)(=O)c1ccc(F)cc1F)C1CCCCC1` was tested. Which inhibition did it give?
The inhibition was -2.67%.

For `Cc1cc(NCCc2c[nH]c3ccccc23)ccc1Oc1cccnc1`, which inhibition is on record?
The inhibition was -8.52%.

`CCOC(=O)CNC(=O)N(C)[C@H]1C[C@H]2c3[nH]c4c(-c5ccc6c(c5)OCO6)cccc4c3CCN2C(=O)[C@H]1[C@H](C)O` was tested. Which inhibition did it give?
The inhibition was -2.88%.

Which inhibition does the source give for `CN[C@H]1C[C@H]2c3[nH]c4c(-c5ccccc5)cccc4c3CCN2C(=O)[C@H]1[C@H](C)O` here?
Its inhibition is -3.8%.

`Cc1ccc(C)c(CN2CCC(CNC(=O)C3CCCN(c4ncnc5c4nc4n5CCCCC4)C3)CC2)c1` (centres undefined) was tested. Which inhibition did it give?
Its inhibition is -13.7%.

`O=C(N[C@H](Cc1ccccc1)C(=O)N1CCCN(Cc2cccs2)CC1)[C@H]1O[C@@H](n2ccc(=O)[nH]c2=O)[C@H](O)[C@@H]1O` was tested. Which inhibition did it give?
The inhibition was -3.41%.
